# According to publication PMC7862700, “An all-to-all approach to the identification of sequence-specific readers for epigenetic DNA modifications on cytosine”:
# Key:
# Assay in all cases: DAPPL (digital affinity profiling via proximity ligation, sequencing); 10 mM Tris-HCl pH 7.5, 50 mM NaCl, 1 mM DTT, 4% glycerol, room temperature, 30 min; GST-TFs on glutathione beads, 16-mer random dsDNA library, 0.1% formaldehyde crosslink after washing; high values mean tight binding
# [1] = molecular target: T1, FEV (Homo sapiens, UniProt Q99581 1-238); conditions: protein: recombinant; tags: N-terminal GST; dsDNA, one strand shown
# T1 sequence: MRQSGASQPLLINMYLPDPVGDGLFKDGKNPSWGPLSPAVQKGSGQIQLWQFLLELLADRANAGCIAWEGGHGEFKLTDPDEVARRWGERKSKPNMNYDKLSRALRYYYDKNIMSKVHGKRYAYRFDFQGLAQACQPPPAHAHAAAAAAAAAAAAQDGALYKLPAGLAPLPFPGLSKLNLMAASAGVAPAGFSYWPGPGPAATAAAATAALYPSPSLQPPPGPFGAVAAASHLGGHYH
# Summary of the method: (§1)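 Human transcription factors carrying a GST fusion were produced in yeast, bound to glutathione beads, tagged with DNA barcodes and pooled together with a tag-only sample. Each pool was held with 200 nmole of a random double-stranded 16-mer DNA library in Tris/NaCl/DTT/glycerol buffer for 30 min at room temperature, then washed, crosslinked in 0.1% formaldehyde, proximity-ligated with BsaI/T4 ligase (1 h, 37 °C), PCR-amplified and sequenced on an Illumina NextSeq500. Binding signal is the read frequency of each hexamer for a given factor divided by its frequency in the tag-only sample.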
# [2] = molecular target: ETV5 (Homo sapiens, UniProt P41161 1-510); conditions: protein: recombinant; tags: N-terminal GST; dsDNA, one strand shown
# Sequence of ETV5 (P41161 whole entry): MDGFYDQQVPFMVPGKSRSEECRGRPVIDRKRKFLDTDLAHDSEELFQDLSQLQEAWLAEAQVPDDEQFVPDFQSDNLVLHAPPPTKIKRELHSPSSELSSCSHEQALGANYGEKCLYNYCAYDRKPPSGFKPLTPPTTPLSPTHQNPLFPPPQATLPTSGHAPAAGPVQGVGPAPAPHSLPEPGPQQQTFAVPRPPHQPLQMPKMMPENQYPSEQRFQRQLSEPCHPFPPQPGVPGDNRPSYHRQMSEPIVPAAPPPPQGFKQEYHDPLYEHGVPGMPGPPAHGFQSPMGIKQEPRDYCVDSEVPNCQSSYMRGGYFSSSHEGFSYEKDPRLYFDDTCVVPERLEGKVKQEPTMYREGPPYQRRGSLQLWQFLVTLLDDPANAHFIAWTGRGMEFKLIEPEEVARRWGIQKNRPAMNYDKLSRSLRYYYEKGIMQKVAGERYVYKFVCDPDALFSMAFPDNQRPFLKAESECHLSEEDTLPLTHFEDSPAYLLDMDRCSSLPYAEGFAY
# Summary of the method: as §1
# [3] = molecular target: HSF1 (Homo sapiens, UniProt Q00613 1-529); conditions: protein: recombinant; tags: N-terminal GST; chain copies: 3; dsDNA, one strand shown
# Sequence of HSF1 (Q00613 whole entry): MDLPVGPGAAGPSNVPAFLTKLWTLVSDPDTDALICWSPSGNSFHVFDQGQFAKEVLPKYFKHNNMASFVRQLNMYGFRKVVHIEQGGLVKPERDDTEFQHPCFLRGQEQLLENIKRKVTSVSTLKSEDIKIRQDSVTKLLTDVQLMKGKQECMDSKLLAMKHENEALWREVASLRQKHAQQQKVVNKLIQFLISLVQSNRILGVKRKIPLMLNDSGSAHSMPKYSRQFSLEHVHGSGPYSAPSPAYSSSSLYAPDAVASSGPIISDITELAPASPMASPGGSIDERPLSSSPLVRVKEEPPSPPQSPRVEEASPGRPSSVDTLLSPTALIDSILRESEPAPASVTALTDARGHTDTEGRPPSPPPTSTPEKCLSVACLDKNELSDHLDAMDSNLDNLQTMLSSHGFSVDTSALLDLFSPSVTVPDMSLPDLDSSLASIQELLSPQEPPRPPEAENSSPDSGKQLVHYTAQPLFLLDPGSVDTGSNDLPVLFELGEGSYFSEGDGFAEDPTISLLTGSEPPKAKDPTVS
# Summary of the method: as §1
# [4] = molecular target: T2, SPIC (Homo sapiens, UniProt Q8N5J4 1-248); conditions: protein: recombinant; tags: N-terminal GST; dsDNA, one strand shown
# T2 sequence: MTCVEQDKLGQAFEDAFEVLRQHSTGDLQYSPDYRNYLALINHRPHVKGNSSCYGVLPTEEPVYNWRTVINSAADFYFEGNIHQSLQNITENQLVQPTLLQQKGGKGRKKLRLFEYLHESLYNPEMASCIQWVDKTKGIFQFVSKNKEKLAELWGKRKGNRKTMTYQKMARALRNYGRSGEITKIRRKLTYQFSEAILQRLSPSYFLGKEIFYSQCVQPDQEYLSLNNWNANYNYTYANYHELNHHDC
# Summary of the method: as §1
# [5] = molecular target: ELF4 (Homo sapiens, UniProt Q99607 1-663); conditions: protein: recombinant; tags: N-terminal GST; dsDNA, one strand shown
# Sequence of ELF4 (Q99607 whole entry): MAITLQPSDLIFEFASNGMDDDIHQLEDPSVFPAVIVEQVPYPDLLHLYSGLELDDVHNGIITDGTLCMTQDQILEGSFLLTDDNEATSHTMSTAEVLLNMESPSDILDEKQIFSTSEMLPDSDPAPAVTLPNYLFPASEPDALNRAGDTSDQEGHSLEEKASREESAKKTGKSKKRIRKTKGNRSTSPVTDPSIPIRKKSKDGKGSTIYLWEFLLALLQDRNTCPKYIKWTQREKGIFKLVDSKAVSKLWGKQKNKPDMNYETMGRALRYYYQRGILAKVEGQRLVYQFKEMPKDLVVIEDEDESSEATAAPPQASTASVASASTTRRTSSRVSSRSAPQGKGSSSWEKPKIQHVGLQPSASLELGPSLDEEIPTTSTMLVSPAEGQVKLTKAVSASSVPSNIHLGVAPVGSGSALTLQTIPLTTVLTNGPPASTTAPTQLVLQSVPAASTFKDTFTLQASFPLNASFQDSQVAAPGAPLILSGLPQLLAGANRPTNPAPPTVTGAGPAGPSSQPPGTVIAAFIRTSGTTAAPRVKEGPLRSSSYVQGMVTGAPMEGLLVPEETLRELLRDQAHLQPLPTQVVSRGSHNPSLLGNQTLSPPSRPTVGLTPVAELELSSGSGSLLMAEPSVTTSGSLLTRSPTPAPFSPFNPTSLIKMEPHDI
# Summary of the method: as §1
# [6] = molecular target: T3, ELK4 (Homo sapiens, UniProt P28324-2 1-405); conditions: protein: recombinant; tags: N-terminal GST; dsDNA, one strand shown
# T3 sequence: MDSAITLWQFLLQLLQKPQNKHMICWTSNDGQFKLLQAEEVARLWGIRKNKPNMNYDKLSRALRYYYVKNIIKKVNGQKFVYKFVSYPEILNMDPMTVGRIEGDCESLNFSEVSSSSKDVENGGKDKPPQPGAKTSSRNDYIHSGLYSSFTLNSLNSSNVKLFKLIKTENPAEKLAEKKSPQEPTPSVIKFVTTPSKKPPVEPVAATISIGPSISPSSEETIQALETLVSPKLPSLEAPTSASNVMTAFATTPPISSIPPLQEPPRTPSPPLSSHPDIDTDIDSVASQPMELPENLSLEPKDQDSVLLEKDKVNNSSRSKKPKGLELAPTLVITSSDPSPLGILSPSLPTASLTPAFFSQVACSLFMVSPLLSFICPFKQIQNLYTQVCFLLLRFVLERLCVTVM
# Summary of the method: as §1
# [7] = molecular target: T4, ETV2 (Homo sapiens, UniProt O00321 1-342); conditions: protein: recombinant; tags: N-terminal GST; dsDNA, one strand shown
# T4 sequence: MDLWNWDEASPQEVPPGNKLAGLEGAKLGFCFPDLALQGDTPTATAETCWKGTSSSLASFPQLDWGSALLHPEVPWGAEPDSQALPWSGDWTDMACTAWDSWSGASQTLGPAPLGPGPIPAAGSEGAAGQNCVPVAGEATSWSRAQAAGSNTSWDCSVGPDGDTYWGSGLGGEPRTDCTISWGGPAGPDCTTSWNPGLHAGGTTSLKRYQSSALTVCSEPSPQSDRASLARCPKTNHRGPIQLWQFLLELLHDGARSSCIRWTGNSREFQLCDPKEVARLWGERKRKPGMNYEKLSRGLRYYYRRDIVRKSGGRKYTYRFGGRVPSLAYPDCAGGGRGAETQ
# Summary of the method: as §1
# [8] = molecular target: T5, ELF3 (Homo sapiens, UniProt P78545 1-371); conditions: protein: recombinant; tags: N-terminal GST; dsDNA, one strand shown
# T5 sequence: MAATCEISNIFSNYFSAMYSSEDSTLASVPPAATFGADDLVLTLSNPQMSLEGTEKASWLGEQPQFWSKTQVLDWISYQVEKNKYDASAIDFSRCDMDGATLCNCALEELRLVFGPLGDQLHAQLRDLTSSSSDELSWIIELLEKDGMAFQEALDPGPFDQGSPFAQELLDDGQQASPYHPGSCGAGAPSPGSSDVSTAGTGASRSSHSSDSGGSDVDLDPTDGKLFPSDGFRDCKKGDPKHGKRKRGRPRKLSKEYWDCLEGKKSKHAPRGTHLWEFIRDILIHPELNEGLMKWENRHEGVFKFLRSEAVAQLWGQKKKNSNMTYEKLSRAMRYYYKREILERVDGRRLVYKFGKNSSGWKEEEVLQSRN
# Summary of the method: as §1
# [9] = molecular target: CRX (Homo sapiens, UniProt O43186 1-299); conditions: protein: recombinant; tags: N-terminal GST; dsDNA, one strand shown
# Sequence of CRX (O43186 whole entry): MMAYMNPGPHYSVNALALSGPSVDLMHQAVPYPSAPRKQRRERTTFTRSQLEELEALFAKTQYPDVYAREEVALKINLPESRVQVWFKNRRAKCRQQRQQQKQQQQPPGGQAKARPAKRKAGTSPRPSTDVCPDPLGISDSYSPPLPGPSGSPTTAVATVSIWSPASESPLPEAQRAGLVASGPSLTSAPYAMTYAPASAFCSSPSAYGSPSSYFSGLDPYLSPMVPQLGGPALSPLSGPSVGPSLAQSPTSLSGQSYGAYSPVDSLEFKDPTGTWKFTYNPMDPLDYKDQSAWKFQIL
# Summary of the method: as §1
# [10] = molecular target: ETV1 (Homo sapiens, UniProt P50549 1-477); conditions: protein: recombinant; tags: N-terminal GST; dsDNA, one strand shown
# Sequence of ETV1 (P50549 whole entry): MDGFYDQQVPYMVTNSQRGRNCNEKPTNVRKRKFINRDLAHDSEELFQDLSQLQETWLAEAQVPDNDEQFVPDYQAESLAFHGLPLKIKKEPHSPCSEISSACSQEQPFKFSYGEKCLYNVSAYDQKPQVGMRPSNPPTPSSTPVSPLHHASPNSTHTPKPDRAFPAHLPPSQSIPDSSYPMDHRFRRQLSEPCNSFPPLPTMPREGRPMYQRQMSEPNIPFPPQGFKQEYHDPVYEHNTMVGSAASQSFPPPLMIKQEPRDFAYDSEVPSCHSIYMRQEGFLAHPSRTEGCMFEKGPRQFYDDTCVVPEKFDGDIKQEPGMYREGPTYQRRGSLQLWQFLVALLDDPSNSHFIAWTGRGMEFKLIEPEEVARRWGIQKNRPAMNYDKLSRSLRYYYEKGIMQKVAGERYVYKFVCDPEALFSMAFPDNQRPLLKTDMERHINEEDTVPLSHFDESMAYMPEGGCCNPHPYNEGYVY
# Summary of the method: as §1
# [11] = molecular target: T6, ERF (Homo sapiens, UniProt P50548 1-548); conditions: protein: recombinant; tags: N-terminal GST; dsDNA, one strand shown
# T6 sequence: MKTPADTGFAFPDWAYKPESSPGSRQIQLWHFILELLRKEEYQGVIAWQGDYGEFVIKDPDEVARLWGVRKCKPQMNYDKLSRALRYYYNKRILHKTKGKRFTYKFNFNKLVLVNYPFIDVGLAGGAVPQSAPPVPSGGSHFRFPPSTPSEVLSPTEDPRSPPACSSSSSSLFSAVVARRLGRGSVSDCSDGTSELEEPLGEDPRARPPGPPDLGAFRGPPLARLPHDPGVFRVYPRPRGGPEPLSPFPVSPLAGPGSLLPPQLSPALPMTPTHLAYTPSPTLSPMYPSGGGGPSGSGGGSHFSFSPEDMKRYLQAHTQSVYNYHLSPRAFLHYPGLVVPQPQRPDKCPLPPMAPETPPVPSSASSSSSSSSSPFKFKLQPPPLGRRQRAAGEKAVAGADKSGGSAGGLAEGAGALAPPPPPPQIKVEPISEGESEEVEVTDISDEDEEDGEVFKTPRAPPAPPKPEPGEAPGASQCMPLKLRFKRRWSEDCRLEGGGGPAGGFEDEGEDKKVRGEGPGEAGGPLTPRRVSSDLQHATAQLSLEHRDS
# Summary of the method: as §1
# [12] = molecular target: T7, ETV3L (Homo sapiens, UniProt Q6ZN32 1-361); conditions: protein: recombinant; tags: N-terminal GST; dsDNA, one strand shown
# T7 sequence: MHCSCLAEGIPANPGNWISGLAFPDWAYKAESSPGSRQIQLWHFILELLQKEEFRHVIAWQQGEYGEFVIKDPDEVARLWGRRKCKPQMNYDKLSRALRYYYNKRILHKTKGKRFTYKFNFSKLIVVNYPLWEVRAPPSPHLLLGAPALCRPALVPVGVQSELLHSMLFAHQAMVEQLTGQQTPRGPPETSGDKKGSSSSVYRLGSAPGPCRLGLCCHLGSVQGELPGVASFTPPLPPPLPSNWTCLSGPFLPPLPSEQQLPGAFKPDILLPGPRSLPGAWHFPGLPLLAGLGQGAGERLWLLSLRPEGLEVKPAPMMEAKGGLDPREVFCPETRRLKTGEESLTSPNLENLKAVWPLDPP
# Summary of the method: as §1
# [13] = molecular target: T8, ETS2 (Homo sapiens, UniProt P15036 1-469); conditions: protein: recombinant; tags: N-terminal GST; dsDNA, one strand shown
# T8 sequence: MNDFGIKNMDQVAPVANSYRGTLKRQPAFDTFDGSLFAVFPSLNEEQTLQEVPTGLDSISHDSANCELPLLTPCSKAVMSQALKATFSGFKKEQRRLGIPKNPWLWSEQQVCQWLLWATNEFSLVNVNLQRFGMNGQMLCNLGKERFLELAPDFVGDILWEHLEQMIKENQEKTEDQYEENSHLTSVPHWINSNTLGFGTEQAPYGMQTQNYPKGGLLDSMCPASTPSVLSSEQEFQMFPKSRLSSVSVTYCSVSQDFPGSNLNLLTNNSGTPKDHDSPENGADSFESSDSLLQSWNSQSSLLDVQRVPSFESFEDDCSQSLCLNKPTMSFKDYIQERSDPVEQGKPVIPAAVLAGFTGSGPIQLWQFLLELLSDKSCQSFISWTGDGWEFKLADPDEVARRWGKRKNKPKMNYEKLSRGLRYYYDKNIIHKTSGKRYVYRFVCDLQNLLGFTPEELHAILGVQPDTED
# Summary of the method: as §1
# [14] = molecular target: T9, SPDEF (Homo sapiens, UniProt O95238 1-335); conditions: protein: recombinant; tags: N-terminal GST; dsDNA, one strand shown
# T9 sequence: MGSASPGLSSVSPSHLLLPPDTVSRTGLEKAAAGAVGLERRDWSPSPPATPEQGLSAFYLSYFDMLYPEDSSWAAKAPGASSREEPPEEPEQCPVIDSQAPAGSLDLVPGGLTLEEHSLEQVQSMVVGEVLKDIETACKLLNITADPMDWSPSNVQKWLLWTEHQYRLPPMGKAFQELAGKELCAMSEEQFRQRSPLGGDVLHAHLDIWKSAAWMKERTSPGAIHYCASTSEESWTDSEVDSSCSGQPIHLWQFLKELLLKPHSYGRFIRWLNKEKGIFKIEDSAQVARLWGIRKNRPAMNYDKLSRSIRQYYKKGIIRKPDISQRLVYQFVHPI
# Summary of the method: as §1
# [15] = molecular target: T10, ETV7 (Homo sapiens, UniProt Q9Y603 1-341); conditions: protein: recombinant; tags: N-terminal GST; dsDNA, one strand shown
# T10 sequence: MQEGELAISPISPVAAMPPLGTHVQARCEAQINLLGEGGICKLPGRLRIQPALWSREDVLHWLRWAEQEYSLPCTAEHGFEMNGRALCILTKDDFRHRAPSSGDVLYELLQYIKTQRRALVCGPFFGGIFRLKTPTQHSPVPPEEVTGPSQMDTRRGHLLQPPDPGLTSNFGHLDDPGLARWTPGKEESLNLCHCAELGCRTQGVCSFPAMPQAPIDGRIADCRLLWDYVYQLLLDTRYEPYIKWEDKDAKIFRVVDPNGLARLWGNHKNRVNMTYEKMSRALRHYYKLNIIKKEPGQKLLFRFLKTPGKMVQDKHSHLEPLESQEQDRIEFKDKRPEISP
# Summary of the method: as §1
# [16] = molecular target: T11, ELF5 (Homo sapiens, UniProt Q9UKW6-2 1-255); conditions: protein: recombinant; tags: N-terminal GST; dsDNA, one strand shown
# T11 sequence: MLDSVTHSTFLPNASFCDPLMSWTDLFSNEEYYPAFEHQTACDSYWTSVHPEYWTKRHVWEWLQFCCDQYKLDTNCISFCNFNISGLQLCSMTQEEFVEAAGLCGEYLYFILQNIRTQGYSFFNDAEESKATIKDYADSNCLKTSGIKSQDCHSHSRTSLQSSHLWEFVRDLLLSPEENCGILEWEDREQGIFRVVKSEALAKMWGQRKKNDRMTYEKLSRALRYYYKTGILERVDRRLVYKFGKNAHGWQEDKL
# Summary of the method: as §1
# [17] = molecular target: T12, ETV3 (Homo sapiens, UniProt P41162-2 1-143); conditions: protein: recombinant; tags: N-terminal GST; dsDNA, one strand shown
# T12 sequence: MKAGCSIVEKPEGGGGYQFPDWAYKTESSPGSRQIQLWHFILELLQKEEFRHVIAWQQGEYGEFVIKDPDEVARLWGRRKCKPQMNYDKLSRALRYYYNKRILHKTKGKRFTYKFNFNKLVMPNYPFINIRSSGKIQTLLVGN
# Summary of the method: as §1
# [18] = molecular target: ETV6 (Homo sapiens, UniProt P41212 1-452); conditions: protein: recombinant; tags: N-terminal GST; dsDNA, one strand shown
# Sequence of ETV6 (P41212 whole entry): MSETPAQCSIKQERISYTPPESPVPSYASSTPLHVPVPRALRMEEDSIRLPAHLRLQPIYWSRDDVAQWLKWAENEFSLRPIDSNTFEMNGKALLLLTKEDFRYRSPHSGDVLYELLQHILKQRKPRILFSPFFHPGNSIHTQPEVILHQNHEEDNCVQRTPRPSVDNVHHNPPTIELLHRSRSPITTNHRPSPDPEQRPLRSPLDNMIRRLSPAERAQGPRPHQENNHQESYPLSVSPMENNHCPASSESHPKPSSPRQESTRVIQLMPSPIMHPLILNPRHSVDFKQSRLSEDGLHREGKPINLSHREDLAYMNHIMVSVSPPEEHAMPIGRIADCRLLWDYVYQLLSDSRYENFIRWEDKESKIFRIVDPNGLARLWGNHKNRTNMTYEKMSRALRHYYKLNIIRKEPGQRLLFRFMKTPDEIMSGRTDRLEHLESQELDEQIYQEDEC
# Summary of the method: as §1
sequence,measurement,setting,value
ACAGCT,binding signal,[1],"1.07 fold enrichment (6-mer frequency, TF over GST control)"
same,binding signal,[2],"1.02 fold enrichment (6-mer frequency, TF over GST control)"
same,binding signal,[3],"1.07 fold enrichment (6-mer frequency, TF over GST control)"
same,binding signal,[4],"1.11 fold enrichment (6-mer frequency, TF over GST control)"
same,binding signal,[5],"1.15 fold enrichment (6-mer frequency, TF over GST control)"
same,binding signal,[6],"1.13 fold enrichment (6-mer frequency, TF over GST control)"
same,binding signal,[7],"1.16 fold enrichment (6-mer frequency, TF over GST control)"
same,binding signal,[8],"1.36 fold enrichment (6-mer frequency, TF over GST control)"
same,binding signal,[9],"1.18 fold enrichment (6-mer frequency, TF over GST control)"
same,binding signal,[10],"1.08 fold enrichment (6-mer frequency, TF over GST control)"
same,binding signal,[11],"1.24 fold enrichment (6-mer frequency, TF over GST control)"
same,binding signal,[12],"1.19 fold enrichment (6-mer frequency, TF over GST control)"
same,binding signal,[13],"1.12 fold enrichment (6-mer frequency, TF over GST control)"
same,binding signal,[14],"1.02 fold enrichment (6-mer frequency, TF over GST control)"
same,binding signal,[15],"1.21 fold enrichment (6-mer frequency, TF over GST control)"
same,binding signal,[16],"1.12 fold enrichment (6-mer frequency, TF over GST control)"
same,binding signal,[17],"1.14 fold enrichment (6-mer frequency, TF over GST control)"
same,binding signal,[18],"1.08 fold enrichment (6-mer frequency, TF over GST control)"
